Measured values taken from article PMC12820563, “FoxP3 forms a head-to-head dimer in vivo and stabilizes its multimerization on adjacent microsatellites”.
The full ranking holds about 16,000 sequences; the median of “rpm ratio (pull-down/input)” is about 0.94, and the highest 2% start at about 1.7. The full list was thinned out, with the highest values kept by preference.

Biological target: T1, MBP-FoxP1dN (Mus musculus, UniProt P58462 326-579)
T1 sequence: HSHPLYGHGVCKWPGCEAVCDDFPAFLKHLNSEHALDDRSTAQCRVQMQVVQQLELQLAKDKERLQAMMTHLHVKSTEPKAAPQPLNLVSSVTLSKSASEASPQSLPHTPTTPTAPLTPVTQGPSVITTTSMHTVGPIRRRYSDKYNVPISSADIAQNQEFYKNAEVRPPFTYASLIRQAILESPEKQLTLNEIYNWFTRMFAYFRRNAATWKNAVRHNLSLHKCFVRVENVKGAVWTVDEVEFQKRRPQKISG
Experiment: PD-seq (MBP pull-down with sequencing); 20 mM Tris-HCl pH 7.5, 100 mM NaCl, 1.5 mM MgCl2, 0.4 uM protein, 0.1 uM dsDNA library, 30 min, room temperature, amylose pull-down; high values mean tight binding
Conditions: protein: recombinant; tags: His6-MBP; chain copies: 2; dsDNA, one strand shown
How it was run: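 In Tris pH 7.5 buffer with NaCl and MgCl2, 0.4 µM His6-MBP-tagged mouse FoxP3 or FoxP1 fragment lacking the N-terminus, from E. coli, met 0.1 µM Klenow-filled double-stranded degenerate DNA library for 30 min at room temperature. Three washes on amylose resin followed capture of the complexes, then proteinase K release of DNA, PCR barcoding and Illumina sequencing. Binding is taken as pooled-replicate reads-per-million enrichment of pull-down relative to input.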

| Sequence | binding signal |
| --- | --- |
| GATGATTGTTCTCCCAGCTGATGAATTGCTTATATCGAGTAAACAAATTTTCCTAATCTTTCTGTTCAAGCGCCATCTAC | 1.34 RPM ratio (pull-down/input) |
| GATGATTGTTCTCCCAGCTGATGAATTTCTATTTTCGAGTAAACAAATTTTCCTAATCTTTCTGTTCAAGCGCCATCTAC | 2.01 RPM ratio (pull-down/input) |
| GATGATTGTTCTCCCAGCTGATGAATTTTTTGCGTCGAGTAAACAAATTTTCCTAATCTTTCTGTTCAAGCGCCATCTAC | 1.1 RPM ratio (pull-down/input) |
| GATGATTGTTCTCCCAGCTGATGAATTTGATTATTCGAGTAAACAAATTTTCCTAATCTTTCTGTTCAAGCGCCATCTAC | 1.2 RPM ratio (pull-down/input) |
| GATGATTGTTCTCCCAGCTGATGAATTATGTGAATCGAGTAAACAAATTTTCCTAATCTTTCTGTTCAAGCGCCATCTAC | 1.14 RPM ratio (pull-down/input) |
| GATGATTGTTCTCCCAGCTGATGAATTGTCATTATCGAGTAAACAAATTTTCCTAATCTTTCTGTTCAAGCGCCATCTAC | 1.31 RPM ratio (pull-down/input) |
| GATGATTGTTCTCCCAGCTGATGAATTCCTGAACTCGAGTAAACAAATTTTCCTAATCTTTCTGTTCAAGCGCCATCTAC | 0.79 RPM ratio (pull-down/input) |
| GATGATTGTTCTCCCAGCTGATGAATTTGTTAGTTCGAGTAAACAAATTTTCCTAATCTTTCTGTTCAAGCGCCATCTAC | 1.78 RPM ratio (pull-down/input) |
| GATGATTGTTCTCCCAGCTGATGAATTTTTGGTTTCGAGTAAACAAATTTTCCTAATCTTTCTGTTCAAGCGCCATCTAC | 0.984 RPM ratio (pull-down/input) |
| GATGATTGTTCTCCCAGCTGATGAATTAGTTCTGTCGAGTAAACAAATTTTCCTAATCTTTCTGTTCAAGCGCCATCTAC | 0.873 RPM ratio (pull-down/input) |
| GATGATTGTTCTCCCAGCTGATGAATTTTAATCCTCGAGTAAACAAATTTTCCTAATCTTTCTGTTCAAGCGCCATCTAC | 0.832 RPM ratio (pull-down/input) |
| GATGATTGTTCTCCCAGCTGATGAATTCAAGCCCTCGAGTAAACAAATTTTCCTAATCTTTCTGTTCAAGCGCCATCTAC | 0.749 RPM ratio (pull-down/input) |
| GATGATTGTTCTCCCAGCTGATGAATTCTATTTATCGAGTAAACAAATTTTCCTAATCTTTCTGTTCAAGCGCCATCTAC | 2.58 RPM ratio (pull-down/input) |
| GATGATTGTTCTCCCAGCTGATGAATTGTTTTTATCGAGTAAACAAATTTTCCTAATCTTTCTGTTCAAGCGCCATCTAC | 2.19 RPM ratio (pull-down/input) |
| GATGATTGTTCTCCCAGCTGATGAATTCGTATTTTCGAGTAAACAAATTTTCCTAATCTTTCTGTTCAAGCGCCATCTAC | 1.67 RPM ratio (pull-down/input) |
| GATGATTGTTCTCCCAGCTGATGAATTTGTTTCGTCGAGTAAACAAATTTTCCTAATCTTTCTGTTCAAGCGCCATCTAC | 1.3 RPM ratio (pull-down/input) |
| GATGATTGTTCTCCCAGCTGATGAATTTGTGTTGTCGAGTAAACAAATTTTCCTAATCTTTCTGTTCAAGCGCCATCTAC | 2.64 RPM ratio (pull-down/input) |
| GATGATTGTTCTCCCAGCTGATGAATTTGTGTGATCGAGTAAACAAATTTTCCTAATCTTTCTGTTCAAGCGCCATCTAC | 1.3 RPM ratio (pull-down/input) |
| GATGATTGTTCTCCCAGCTGATGAATTCGGAGCATCGAGTAAACAAATTTTCCTAATCTTTCTGTTCAAGCGCCATCTAC | 1 RPM ratio (pull-down/input) |
| GATGATTGTTCTCCCAGCTGATGAATTCTTCTGATCGAGTAAACAAATTTTCCTAATCTTTCTGTTCAAGCGCCATCTAC | 0.96 RPM ratio (pull-down/input) |
| GATGATTGTTCTCCCAGCTGATGAATTGGTCAATTCGAGTAAACAAATTTTCCTAATCTTTCTGTTCAAGCGCCATCTAC | 1.08 RPM ratio (pull-down/input) |
| GATGATTGTTCTCCCAGCTGATGAATTGCGATGCTCGAGTAAACAAATTTTCCTAATCTTTCTGTTCAAGCGCCATCTAC | 1.2 RPM ratio (pull-down/input) |
| GATGATTGTTCTCCCAGCTGATGAATTGTATATCTCGAGTAAACAAATTTTCCTAATCTTTCTGTTCAAGCGCCATCTAC | 1.36 RPM ratio (pull-down/input) |
| GATGATTGTTCTCCCAGCTGATGAATTTATTGTATCGAGTAAACAAATTTTCCTAATCTTTCTGTTCAAGCGCCATCTAC | 1.6 RPM ratio (pull-down/input) |

| Sequence | binding signal |
| --- | --- |
| GATGATTGTTCTCCCAGCTGATGAATTAGGCGCGTCGAGTAAACAAATTTTCCTAATCTTTCTGTTCAAGCGCCATCTAC | 1.03 RPM ratio (pull-down/input) |
| GATGATTGTTCTCCCAGCTGATGAATTAACAAGGTCGAGTAAACAAATTTTCCTAATCTTTCTGTTCAAGCGCCATCTAC | 1 RPM ratio (pull-down/input) |
| GATGATTGTTCTCCCAGCTGATGAATTAAAGGAATCGAGTAAACAAATTTTCCTAATCTTTCTGTTCAAGCGCCATCTAC | 0.934 RPM ratio (pull-down/input) |
| GATGATTGTTCTCCCAGCTGATGAATTTCAGCTGTCGAGTAAACAAATTTTCCTAATCTTTCTGTTCAAGCGCCATCTAC | 0.889 RPM ratio (pull-down/input) |
| GATGATTGTTCTCCCAGCTGATGAATTTTGTGTATCGAGTAAACAAATTTTCCTAATCTTTCTGTTCAAGCGCCATCTAC | 2.15 RPM ratio (pull-down/input) |
| GATGATTGTTCTCCCAGCTGATGAATTGTATTGATCGAGTAAACAAATTTTCCTAATCTTTCTGTTCAAGCGCCATCTAC | 2.22 RPM ratio (pull-down/input) |
| GATGATTGTTCTCCCAGCTGATGAATTCCTATTGTCGAGTAAACAAATTTTCCTAATCTTTCTGTTCAAGCGCCATCTAC | 2.02 RPM ratio (pull-down/input) |
| GATGATTGTTCTCCCAGCTGATGAATTTGTTGATTCGAGTAAACAAATTTTCCTAATCTTTCTGTTCAAGCGCCATCTAC | 2.39 RPM ratio (pull-down/input) |
| GATGATTGTTCTCCCAGCTGATGAATTTACGTCATCGAGTAAACAAATTTTCCTAATCTTTCTGTTCAAGCGCCATCTAC | 1.45 RPM ratio (pull-down/input) |
| GATGATTGTTCTCCCAGCTGATGAATTATAATTATCGAGTAAACAAATTTTCCTAATCTTTCTGTTCAAGCGCCATCTAC | 1.37 RPM ratio (pull-down/input) |
| GATGATTGTTCTCCCAGCTGATGAATTCTGTACATCGAGTAAACAAATTTTCCTAATCTTTCTGTTCAAGCGCCATCTAC | 1.09 RPM ratio (pull-down/input) |
| GATGATTGTTCTCCCAGCTGATGAATTTTGTACATCGAGTAAACAAATTTTCCTAATCTTTCTGTTCAAGCGCCATCTAC | 1.22 RPM ratio (pull-down/input) |
| GATGATTGTTCTCCCAGCTGATGAATTAGACATATCGAGTAAACAAATTTTCCTAATCTTTCTGTTCAAGCGCCATCTAC | 1.06 RPM ratio (pull-down/input) |
| GATGATTGTTCTCCCAGCTGATGAATTAATGATGTCGAGTAAACAAATTTTCCTAATCTTTCTGTTCAAGCGCCATCTAC | 1.2 RPM ratio (pull-down/input) |
| GATGATTGTTCTCCCAGCTGATGAATTGTTAGTTTCGAGTAAACAAATTTTCCTAATCTTTCTGTTCAAGCGCCATCTAC | 1.7 RPM ratio (pull-down/input) |
| GATGATTGTTCTCCCAGCTGATGAATTCGCGGACTCGAGTAAACAAATTTTCCTAATCTTTCTGTTCAAGCGCCATCTAC | 0.757 RPM ratio (pull-down/input) |
| GATGATTGTTCTCCCAGCTGATGAATTTTTTCTGTCGAGTAAACAAATTTTCCTAATCTTTCTGTTCAAGCGCCATCTAC | 0.986 RPM ratio (pull-down/input) |
| GATGATTGTTCTCCCAGCTGATGAATTTCAAATATCGAGTAAACAAATTTTCCTAATCTTTCTGTTCAAGCGCCATCTAC | 0.914 RPM ratio (pull-down/input) |
| GATGATTGTTCTCCCAGCTGATGAATTGCAAAGCTCGAGTAAACAAATTTTCCTAATCTTTCTGTTCAAGCGCCATCTAC | 1.09 RPM ratio (pull-down/input) |
| GATGATTGTTCTCCCAGCTGATGAATTAATAACCTCGAGTAAACAAATTTTCCTAATCTTTCTGTTCAAGCGCCATCTAC | 1 RPM ratio (pull-down/input) |
| GATGATTGTTCTCCCAGCTGATGAATTCGTTCAATCGAGTAAACAAATTTTCCTAATCTTTCTGTTCAAGCGCCATCTAC | 0.909 RPM ratio (pull-down/input) |
| GATGATTGTTCTCCCAGCTGATGAATTGCATTGTTCGAGTAAACAAATTTTCCTAATCTTTCTGTTCAAGCGCCATCTAC | 1.43 RPM ratio (pull-down/input) |
| GATGATTGTTCTCCCAGCTGATGAATTAAATGTTTCGAGTAAACAAATTTTCCTAATCTTTCTGTTCAAGCGCCATCTAC | 1.3 RPM ratio (pull-down/input) |
